The nature of assay [1]: CCTE_Padilla_ZF_Score.Craniofacial: CCTE's 144 Hour Post-fertilization zebrafish Assay Score for Craniofacial Malformation, Padilla Lab (AID 2284405). The method, boiled down:
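Wild-type zebrafish embryos (with chorions), one per well in 10% Hanks', were dosed at 6–8 hpf in sealed plates and kept at 26C. They were rinsed at 5 dpf. At 6 dpf two blinded assessors scored craniofacial malformations by brightfield stereomicroscopy.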

Assay [2] is described as follows: CCTE_Padilla_ZF_Score.Edema: CCTE's 144 Hour Post-fertilization zebrafish Assay Score for Edema Malformation, Padilla Lab (AID 2284406). A digest of the protocol: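 Wild-type zebrafish embryos, one per well in Hanks' solution, dosed at 6-8 hpf, sealed and reared at 26C on a 14:10 h cycle; rinsed on 5 dpf. At 6 dpf, blinded assessors scored edema by stereomicroscopy.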

Assay [3] can be described thus: CCTE_Padilla_ZF_Score.Spine: CCTE's 144 Hour Post-fertilization zebrafish Assay Score for Spine Malformation, Padilla Lab (AID 2284407). The method, boiled down:
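Wild-type zebrafish embryos, one per well in Hanks' solution, dosed at 6–8 hpf in sealed plates at 26C, 14:10 h light:dark; rinsed at 5 dpf. Two blinded assessors scored spinal defects by stereomicroscopy at 6 dpf; fitted versus DMSO.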

Assay [4] is described as follows: CCTE_Padilla_ZF_Score.Swim_bladder: CCTE's 144 Hour Post-fertilization zebrafish Assay Score for Swim Bladder Malformation, Padilla Lab (AID 2284408). A digest of the protocol: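 Wild-type zebrafish embryos, one per well in 10% Hanks', dosed at 6–8 hpf, sealed, reared at 26C and rinsed at 5 dpf. Blinded assessors scored uninflated swim bladder by stereomicroscopy at 6 dpf, relative to DMSO.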

Assay [5] in a line: CCTE_Padilla_ZF_Score.Position: CCTE's 144 Hour Post-fertilization zebrafish Assay Score for Position, Padilla Lab (AID 2284409). The method, boiled down:
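Wild-type zebrafish embryos (with chorions) exposed singly from 6–8 hpf in sealed wells of Hanks' solution at 26C, rinsed at 5 dpf. At 6 dpf, blinded assessors scored abnormal water-column position by brightfield stereomicroscopy, relative to DMSO.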

Assay [6] in a line: CCTE_Padilla_ZF_Score.Living: CCTE's 144 Hour Post-fertilization zebrafish Assay Score for Viability, Padilla Lab (AID 2284410).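 Also: larval death at 6 dpf judged by absent heartbeat or coagulation.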 A digest of the protocol: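 Wild-type zebrafish embryos were exposed singly from 6–8 hpf in sealed wells of Hanks' solution at 26C, then rinsed at 5 dpf. At 6 dpf, blinded assessors scored mortality (no heartbeat or coagulation) by stereomicroscopy, fitted against DMSO.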

The nature of assay [7]: CCTE_Padilla_ZF_Score.Tail: CCTE's 144 Hour Post-fertilization zebrafish Assay Score for Tail Malformation, Padilla Lab (AID 2284414). The method, boiled down:
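Wild-type zebrafish embryos, one per well in 200 uL 10% Hanks', dosed at 6-8 hpf, sealed, and kept at 26 C on a 14:10 h light cycle. Chemical was rinsed out at 5 dpf. Blinded brightfield scoring of tail defects followed at 6 dpf.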

In assay [8] the test system is SRY-box transcription factor 2 (SOX2) Protein Expression, Deisenroth Lab, SOX2 (gene 6657). The experiment in a line: CCTE_Deisenroth_DEVTOX-GLR_Endo_SOX2: CCTE's DevTox GLR-Endo Assay Evaluation of SRY-box transcription factor 2 (SOX2) Protein Expression, Deisenroth Lab (AID 2284412; active = hit-call score of the fitted dose curve at least 0.9, where 1 is the maximum). A digest of the protocol:
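RUES2-GLR human pluripotent cells were seeded 24 h, then differentiated 48 h with two chemical exposures 24 h apart. Cells were fixed, nuclei stained and imaged by high-content microscopy. Endpoint is %SOX2+ cells over cell count, minus 0.2% DMSO control; 10-point series 1 nM–200 uM.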

Assay [9] concerns SRY-box transcription factor 17 (SOX17) Protein Expression, Deisenroth Lab, SOX17 (gene 64321). The experiment in a line: CCTE_Deisenroth_DEVTOX-GLR_Endo_SOX17: CCTE's DevTox GLR-Endo Assay Evaluation of SRY-box transcription factor 17 (SOX17) Protein Expression, Deisenroth Lab (AID 2284413). A digest of the protocol:
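Endpoint: % change in SOX17+ fraction (SOX17+ cells / cell count) vs 0.2% DMSO solvent control. RUES2-GLR reporter cells, 48 h endoderm differentiation, two doses at 24 h intervals, high-content fluorescence imaging, 5 fields/well.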

In assay [10] the test system is Brachyury (BRA) Protein Expression, TBXT (gene 6862). The experiment in a line: CCTE_Deisenroth_DEVTOX-GLR_Endo_BRA: CCTE's DevTox GLR-Endo Assay Evaluation of Brachyury (BRA) Protein Expression, Deisenroth Lab (AID 2284417). The method, boiled down: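 Read-out: BRA+ cell count divided by total cell count by high-content imaging (5 fields per well), expressed relative to 0.2% DMSO solvent control. RUES2-GLR cells dosed twice over a 48 h differentiation; concentrations 1 nM - 200 uM.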

Assay [11] in a line: CCTE_Deisenroth_DEVTOX-GLR_Endo_CellCount: Viability Assessment in CCTE's DevTox GLR-Endo Assay, Deisenroth Lab (AID 2284420). A digest of the protocol:
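Human pluripotent RUES2-GLR line; 24 h pre-seed; 48 h endoderm-directed differentiation; 2 doses, q24h; 10 conc., 1 nM - 200 uM; fix + nuclear dye; 5 fields/well imaged; readout = nuclei count, % change vs 0.2% DMSO; n=4.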

In assay [12] the test system is SRY-box transcription factor 17 (SOX17) Protein Expression, Deisenroth Lab, SOX17 (gene 64321). Briefly: CCTE_Deisenroth_DEVTOX-GLR_Pluri_SOX17: CCTE's DevTox GLR-Pluri Assay Evaluation of SRY-box transcription factor 17 (SOX17) Protein Expression, Deisenroth Lab (AID 2284427; active = hit-call score of the fitted dose curve at least 0.9, where 1 is the maximum). A digest of the protocol:
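Human RUES2-GLR pluripotent line; 24 h seeding, 48 h defined-media differentiation, 2 doses q24h, 10 conc 1 nM - 200 uM. Fix, nuclear stain, image 5 fields/well. Endpoint = %SOX17+ minus 0.2% DMSO; n=4.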

The test system of assay [13] is SRY-box transcription factor 2 (SOX2) Protein Expression, Deisenroth Lab, SOX2 (gene 6657). The experiment in a line: CCTE_Deisenroth_DEVTOX-GLR_Pluri_SOX2: CCTE's DevTox GLR-Pluri Assay Evaluation of SRY-box transcription factor 2 (SOX2) Protein Expression, Deisenroth Lab (AID 2284428). A digest of the protocol:
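Steps: seed RUES2-GLR cells for 24 h; start 48 h differentiation in defined media; dose test chemicals at 0 and 24 h (1 nM–200 uM); fix, stain nuclei, image; compute SOX2+ percentage against 0.2% DMSO wells.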

Assay [14] concerns Brachyury (BRA) Protein Expression, Deisenroth Lab, TBXT (gene 6862). Briefly: CCTE_Deisenroth_DEVTOX-GLR_Pluri_BRA: CCTE's DevTox GLR-Pluri Assay Evaluation of Brachyury (BRA) Protein Expression, Deisenroth Lab (AID 2284429; active = hit-call score of the fitted dose curve at least 0.9, where 1 is the maximum). A digest of the protocol:
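Human pluripotent RUES2-GLR cells, seeded 24 h, were differentiated 48 h in defined media with two chemical doses at 24-h intervals (10-point, 1 nM - 200 uM). Readout: percent BRA+ cells by fluorescent reporter imaging, minus 0.2% DMSO control.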

The nature of assay [15]: CCTE_Deisenroth_DEVTOX-GLR_Pluri_CellCount: Viability Assessment in CCTE's DevTox GLR-Pluri Assay Evaluation of Total Cell Counts, Deisenroth Lab (AID 2284430). A digest of the protocol: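 RUES2-GLR human pluripotent cells, seeded 24 h, then differentiated 48 h with two chemical exposures 24 h apart; 10-point series 1 nM - 200 uM. Fixed, nuclear-stained, imaged (5 fields/well); nuclei count as % change vs 0.2% DMSO.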

For another assay, the system named is TTR (gene 7276). Briefly: CCTE_GLTED_hTTR_0.125uM: CCTE's human Transthyretin (hTTR) Inhibition Assay, with 0.125uM TTR, Great Lakes Toxicology and Ecology Division (GLTED) Lab (AID 2284431).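 Also: hits lower the fluorescence signal relative to DMSO baseline.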 A digest of the protocol: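 Fluorescence (380 ex, 475 em) reported the ANSA probe remaining bound to 0.125uM human transthyretin. Chemicals were incubated with the protein for 2 hours; activity was scored as loss of signal against DMSO negative control.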

A short description of assay [16]: Tanguay_ZF_120hpf_BRN: Oregon State University Tanguay Lab 120 Hour Post-fertilization zebrafish Assay for Brain Region Malformation (AID 2284402). The method, boiled down: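 Dechorionated wild-type Tropical 5D zebrafish embryos exposed statically from 6 to 120 hpf at 28C, one per well, 0.64% DMSO final. Brain malformation scored at 120 hpf by brightfield as present/absent; dead embryos not scored.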

Assay [17] can be described thus: Tanguay_ZF_120hpf_TCHR: Oregon State University Tanguay Lab 120 Hour Post-fertilization zebrafish Assay for Touch Responsive (AID 2284403). A digest of the protocol: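 Dechorionated Tropical 5D wild-type zebrafish embryos, one per well from 6 hpf, were statically exposed to 120 hpf at 28 °C (0.64% DMSO). Touch response was scored present/absent at 120 hpf and not scored in dead larvae.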

Assay [18] in a line: Tanguay_ZF_120hpf_ANY: Oregon State University Tanguay Lab 120 Hour Post-fertilization zebrafish Assay for Any Mortality and Malformation (AID 2284404). The method, boiled down: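 Dechorionated Tropical 5D wild-type embryos, one per well from 6 hpf, static exposure in sealed, dark plates at 28C until 120 hpf, 0.64% DMSO final. Brightfield scoring of mortality and malformations as binary presence/absence, pooling 13 morphology endpoints.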

Molecules are shown by their SMILES. Records with an inconclusive call do not appear. The source made the active and inactive calls. The calls were made as follows, unless noted: active = hit-call score of the fitted dose curve at least 0.9, where 1 is the maximum; inactive = score below 0.9.

Usually AC50 stands for the concentration giving half of the maximal activity seen.

`FC(F)(F)N1C(F)(F)C(F)(F)OC(F)(F)C1(F)F`: the outcome in [1], in assay [2], in assay [3], in assay [4], in assay [5] and in [6] was inactive. Besides, in assay [7], the result was inactive.

Take `CCCCc1oc2ccccc2c1C(=O)c1cc(I)c(OCCN(CC)CC)c(I)c1`: the AC50 was 31 µM (active) in assay [8]; 25.6 µM (active) in assay [9]; 14.2 µM (active) in assay [10]; 18.2 µM (active) in assay [11]; 21.4 µM (active) in [12]; 10.4 µM (active) in assay [13]. For the same molecule, the AC50 was 6.42 µM (active) in assay [14] and 10.6 µM (active) in assay [15].

As to `COc1cc([N+](=O)[O-])ccc1N`, the AC50 with TTR (gene 7276) is 14.9 µM (active).

In the case of `O=C(F)C(F)(F)C(F)(F)C(F)(F)C(=O)F`, the call in assay [1], in assay [2], in assay [3], in assay [4], in [5] and in assay [6] was inactive. Also, the call in assay [7] was inactive.

Regarding `O=C(CC(=O)C(F)(F)C(F)(F)C(F)(F)F)c1cccs1`, the call in assay [16], in assay [17], in assay [1], in assay [2], in assay [3] and in assay [5] was inactive. The call in assay [7] was inactive. The AC50 is 67.7 µM (active) in [18], 2.41 µM (active) in [4] and 7.34 µM (active) in assay [6].

Regarding `CCCCc1ccc2ccccc2c1S(=O)(=O)O`, in the assay with TTR (gene 7276), the AC50 is 0.712 µM (active).

Take `O=C(c1ccccc1)c1ccccc1`: the AC50 with TTR (gene 7276) is 21.3 µM (active).

`OCC(F)(F)C(F)(F)C(F)(F)C(F)(F)C(F)(F)C(F)(F)C(F)(F)C(F)(F)C(F)(F)C(F)(F)C(F)(F)F`: the molecule was classed as inactive in [16], in assay [17], in [18], in assay [1], in assay [2] and in assay [3]. Further, the molecule was called inactive in [4], in assay [5], in assay [6] and in assay [7].

Take `COC(=O)C(F)(F)C(F)(F)C(F)(F)C(F)(F)C(F)(F)F`: the outcome in assay [1], in [2], in [3], in [4], in assay [5] and in assay [6] was inactive. The outcome in assay [7] was inactive.

Consider `O=C(O)CCC(F)(F)C(F)(F)C(F)(F)C(F)(F)C(F)(F)F`, for which the molecule was called inactive in assay [16], in [17], in [18], in assay [1], in [3] and in [7]. In addition, the AC50 in assay [2] was 10.7 µM (active); in [4], 10.9 µM (active); in assay [5] it was 10.7 µM (active); in assay [6], 28.3 µM (active).

The record behind these values is PubChem BioAssay (EPA / NIEHS).
